The panel holds about 83,000 compounds, 20% with a hit somewhere; the sample as a whole holds those more often.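 Method: cells in 96-well plates; compound added at one concentration; 48 h incubation; percent growth measured; values under 10 scored active.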 A number with no mark means an inactive call. Activity calls are given as the source filed them.
Key:
Assay in all cases: NCI-60 one-dose screen, 48 h (100 = growth as untreated, 0 = no growth, -100 = all killed)
Details in all cases: 10 µM unless noted
[1] = tested on: SK-MEL-2 melanoma
[2] = tested on: EKVX NSCLC
[3] = tested on: SN12C renal
[4] = tested on: UO-31 renal
[5] = tested on: TK-10 renal
[6] = tested on: ACHN renal
[7] = tested on: CAKI-1 renal
[8] = tested on: A498 renal
[9] = tested on: CCRF-CEM leukemia
[10] = tested on: MOLT-4 leukemia

Structure (SMILES)	growth [1]	growth [2]	growth [3]	growth [4]	growth [5]	growth [6]	growth [7]	growth [8]	growth [9]	growth [10]
Nc1ncc(-c2ccc3ncnc(NCc4ccccc4)c3c2)cn1	71%	23.5%	29.5%	15.1%	-7.11% (active)	25.2%	17.4%	22.4%	42.3%	17.7%
CCOC(=O)c1c(NC(=O)c2cccc(C(F)(F)F)c2)sc2c1CCC(=O)C2	71.9%	39.4%	42.9%	7.65% (active)	54.9%	8.52% (active)	23.9%	106%	8.47% (active)	36.8%
Cc1csc(/N=C(N)/N=C(\N)c2cccs2)n1	106%	94.2%	110%	81.5%	174%	107%	85.1%	120%	110%	106%
O=C1[C@H]2Cc3c([nH]c4ccccc34)[C@H](c3ccc(Br)cc3)N2C(=O)CN1C1CCN(CC2CCCCC2)CC1	109%	83.8%	73.7%	45.3%	121%	80.4%	52.8%	79.3%	49.1%	38.5%
CCCCSC1=C(Cl)CN(c2ccccc2)C1=O	121%	97.8%	94.6%	92.2%	134%	106%	94%	108%	117%	105%
O=C(Nc1cccc(Cl)c1)Nc1nc2cc([N+](=O)[O-])ccc2o1	45.5%	27.8%	35.3%	59.3%	94.9%	47.8%	62%	28.3%	25%	33.8%
COc1cccc2c1[C@H](OC)[C@]13O[C@@]1(C2=O)[C@H](O)[C@H](C)[C@@](O)(C(=O)[C@@H]1O[C@H]1C)[C@@H]3O	-55.7% (active)	-39.5% (active)	-8.82% (active)	-16.1% (active)	-22.6% (active)	1.83% (active)	-23.4% (active)	-82.4% (active)	-20.3% (active)	-39.8% (active)
CC1=C(C)C(=O)C(Nc2ccc(C)c(C)c2)=C(Br)C1=O	112%	34.2%	98.7%	90.8%	157%	102%	94%	91.1%	-16.8% (active)	-14.7% (active)
Fc1ccc2nc(-c3cnn4cccnc34)sc2c1	119%	61.8%	90.2%	46.8%	123%	78.9%	68.9%	89.7%	102%	80.3%
CC(=C(c1ccc(OCCN2CCCC2)cc1)c1ccc(OCCN2CCCC2)cc1)c1ccc(Cl)cc1	-2.54% (active)	37.3%	47.9%	-74% (active)	78.6%	-72.5% (active)	26.8%	86.5%	-48.6% (active)	-43% (active)
Fc1cccc(Cl)c1/C=N/Nc1nc(N/N=C/c2c(F)cccc2Cl)nc(N2CCCCC2)n1	-25.8% (active)	13.8%	23.2%	9.02% (active)	27.2%	4.21% (active)	14.1%	52.8%	22.3%	13.7%
CNC(=O)Nc1ccc(Nc2cc(-c3ccc(-n4cccn4)cc3)[nH]n2)c(C)c1	122%	109%	101%	85.4%	138%	109%	113%	129%	93.1%	91.1%
O=S(=O)(Oc1ccc(-c2cn3ccoc3n2)cc1)C1CCCCC1	99.4%	100%	103%	97.4%	105%	105%	92.3%	90%	87.2%	93.5%
NC1C2CCC1CN(c1cnc(C(=O)Nc3cc(F)cc4cccnc34)cn1)C2 (stereo not given)	101%	71.2%	56.1%	34.9%	91.2%	28.3%	38.5%	72.8%	25%	16.3%
COc1ccc(-c2cc(-c3ccc(N4CCOCC4)cc3)n3c(n2)nc2ccccc23)cc1OC	97.8%	88.3%	78.6%	39.2%	98.8%	93.6%	50.6%	63%	63.7%	51.4%
NC(=O)c1ncn2c(=O)n(CCF)nnc12	-6.14% (active)	92.5%	85.5%	41%	44.3%	62.2%	34%	101%	28.5%	29.9%
C#C[C@]1(O)CC[C@H]2[C@@H]3CC=C4c5sc(N(C)c6ccccc6)nc5CC[C@]4(C)[C@H]3CC[C@@]21C	85.8%	103%	91.2%	106%	137%	92.1%	92.3%	88.4%	44.3%	31.3%
CCC(=C(c1ccc(OCCN2CCCCCC2)cc1)c1ccc(OCCN2CCCCCC2)cc1)c1ccc(Cl)cc1	-29.9% (active)	54.5%	48.3%	13.6%	114%	26.2%	44.3%	84.4%	3.5% (active)	4.03% (active)
O=C(/C=C/c1cccc(Br)c1)c1cccc(OCCCCOc2cccc(C(=O)/C=C/c3cccc(Br)c3)c2)c1	104%	101%	99.7%	91.4%	115%	101%	100%	113%	105%	90.4%
N#C/C(=C\c1cccc2c1OCO2)C(=O)Nc1sc2c(c1C#N)CCCC2	106%	87.8%	98.3%	82.6%	120%	109%	86.1%	98.6%	108%	102%
O=C(/C=C/c1cc(Cl)ccc1Cl)Nc1ncc(Cc2ccc(Cl)cc2)s1	24.4%	30.2%	9.91% (active)	19.3%	34.1%	3.59% (active)	2.37% (active)	-32.8% (active)	11.1%	15.2%
N#Cc1c(-c2ccc(F)cc2)cc(-c2c[nH]c3ccccc23)nc1-c1c[nH]c2ccccc12	96.1%	92.8%	98.8%	84.7%	128%	102%	92.5%	89.4%	102%	103%
C#Cc1nc(/C=C/C(=O)NO)cs1	81.5%	85.2%	91.6%	-94% (active)	43%	-81.9% (active)	-94.9% (active)	17.9%	-45.7% (active)	-45.3% (active)
N/C(=N\C(N)=N\c1nc2ccccc2s1)c1ccc(Cl)cc1	96.8%	59.8%	61.1%	73.1%	132%	62.1%	65.1%	74.7%	57.9%	74%
CCCCc1nc2c(N)nc3ccccc3c2n1Cc1cccc(CN)c1	79.4%	77%	68.9%	70.5%	89.9%	65%	14.2%	16.3%	23.9%	33.9%
